Data on 8 molecules can be found in PubChem BioAssay (Tox21).

Structures are written as SMILES. Values joined by “and” are separate entries in the source; they are usually repeats but may differ in a detail not shown here. Equal values may be shown once. Results filed as inconclusive are left out. More than one record can exist for a structure, and the calls need not agree. Active and inactive are the calls of the source. Unless noted, calls follow the shape of the dose curve; as a rule, active = well fitted curve in the direction sought with a large enough effect in the repeat runs; inconclusive = weak or mixed curves; inactive = no such curve, though single readings can be large; an effect the other way counts as inactive or inconclusive.

A short description of assay [1]: qHTS assay to identify small molecule antagonists of the thyroid receptor (TR) signaling pathway - cell viability counter screen (AID 743064). Also: nearly all actives have a fitted effect of over 50% in size. Also: potency is read from the fitted curve at half-maximal effect. An outline of the steps:
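GH3.TRE-Luc cells, 4 h pre-plating; cpd + T3 1 nM final; 37 °C 23.5 h; CellTiter-Fluor 30 min; fluorescence read.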

Assay [2] in a line: qHTS assay to identify small molecule antagonists of the thyroid receptor (TR) signaling pathway (AID 743065). Also: series mostly up to about 70 µM; nearly all actives have a fitted effect of over 55% in size. An outline of the steps: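 GH3.TRE-Luc rat pituitary cells carrying two TR response elements driving luciferase were plated for 4 h, given compound plus 1 nM T3 (final), and incubated 23.5 h at 37 C. ONE-Glo luminescence measured reporter inhibition; CellTiter-Fluor fluorescence tracked cytotoxicity.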

For assay [3], the system named is thyroid hormone receptor (rat, GH3 cells). The assay is described as follows: qHTS assay to identify small molecule agonists of the thyroid receptor (TR) signaling pathway (AID 743066; calls by dose curve).
Assay [4] in a line: qHTS assay to identify small molecule antagonists of the estrogen receptor alpha (ER-alpha) signaling pathway - cell viability counter screen (AID 743074; calls by dose curve;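 also: HEK293 cells carrying ER-alpha-UAS-bla reporter stimulated with 17beta-estradiol; nearly all actives have a fitted effect of over 45% in size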).
The nature of assay [5]: qHTS assay to identify small molecule antagonists of the estrogen receptor alpha (ER-alpha) signaling pathway using the BG1 cell line - cell viability counter screen (AID 743081).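 Also: compound given together with 17beta-estradiol as the ER stimulus; series mostly up to about 70 µM; nearly all actives have a fitted effect of over 45% in size.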
The nature of assay [6]: qHTS assay to identify small molecule that activate the aryl hydrocarbon receptor (AhR) signaling pathway - cell viability counter screen (AID 743086).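 Also: HepG2 liver cells carrying the AhR DRE luciferase reporter; series mostly up to about 70 µM; nearly all actives have a fitted effect of over 45% in size.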 An outline of the steps: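 HepG2-AhR-luc (HG2L7.5c1) cells, 4000/well, were preincubated 5 h at 37C, exposed to compound in qHTS format for 24 hr at 37C, then given CellTiter-Fluor for 30 min; viability was read as fluorescence in the reporter wells.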

Assay [7] can be described thus: qHTS assay to identify small molecule antagonists of the peroxisome proliferator-activated receptor gamma (PPARg) signaling pathway - cell viability counter screen (AID 743194). Also: nearly all actives have a fitted effect of over 55% in size. An outline of the steps:
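PPARg-UAS-bla HEK293H cells were plated, rested 5 h at 37 C, then treated with compounds plus rosiglitazone (50 nM final) for 17 h at 37 C; viability was then read by CellTiter-Glo luminescence after 30 min at room temperature.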

Assay [8] can be described thus: qHTS assay for small molecule agonists of the antioxidant response element (ARE) signaling pathway (AID 743202; active = well fitted activation curve with a large enough effect in the signal ratio in the repeat runs, not every such curve was filed as active; the % refers to the signal ratio). An outline of the steps: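 Following a 16 h, 37 C exposure of reporter HepG2 cells (ARE-driven beta-lactamase, 2,000 cells/well) to compounds, FRET substrate was applied for 2 h at room temperature and fluorescence intensity recorded.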
Assay [9] in a line: qHTS assay for small molecule activators of the heat shock response signaling pathway - cell viability counter screen (AID 743209). Also: nearly all actives have a fitted effect of over 50% in size. An outline of the steps: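 HSE-bla HeLa; 1500 cells/well; overnight 37 C, 5% CO2; compound 5 h 37 C; LiveBLAzer B/G substrate 2.5 h RT; CellTiter-Glo 30 min RT; luminescence.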
A short description of assay [10]: qHTS assay for small molecule activators of the heat shock response signaling pathway (AID 743210; active = well fitted activation curve with a large enough effect in the signal ratio in the repeat runs, with a control signal flat, not every such curve was filed as active; the % refers to the signal ratio; also: series mostly up to about 63 µM). An outline of the steps: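 Heat shock element–beta-lactamase HeLa reporter cells; qHTS with compounds for 5 h at 37 C; detection by FRET substrate fluorescence after 2.5 h at RT.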
Assay [11] has as its target Estrogen receptor (Homo sapiens) (UniProt P03372). Kind of assay: qHTS assay to identify small molecule antagonists of the estrogen receptor alpha (ER-alpha) signaling pathway (AID 743069; active = well fitted curve in the direction sought with a large enough effect in the signal ratio in the repeat runs, not every such curve was filed as active; the % refers to the signal ratio). An outline of the steps: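 A 17beta-estradiol challenge was applied right after compound transfer to ER-alpha-UAS-bla HEK293 cells previously kept in charcoal-stripped serum. Plates stood 18 hr at 37C and 5% CO2; fluorescence was read following 2 hr FRET substrate loading at room temperature.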

Assay [12] has the same target. Kind of assay: qHTS assay to identify small molecule agonists of the estrogen receptor alpha (ER-alpha) signaling pathway (AID 743075; calls by dose curve;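 also: HEK293 GripTite cells with ER-alpha and UAS-driven beta-lactamase reporter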; also: potency is read from the fitted curve at half-maximal effect).
The target is the same in assay [13]. Kind of assay: qHTS assay to identify small molecule agonists of the estrogen receptor alpha (ER-alpha) signaling pathway using the BG1 cell line (AID 743079). Also: nearly all actives have a fitted effect of over 20% in size. Also: potency is read from the fitted curve at half-maximal effect.
Assay [14] is described as follows: qHTS assay to identify small molecule antagonists of the estrogen receptor alpha (ER-alpha) signaling pathway using the BG1 cell line (AID 743080; calls by dose curve;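 also: BG1 cells stimulated with 17beta-estradiol alongside compound; series mostly up to about 70 µM; nearly all actives have a fitted effect of over 25% in size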). An outline of the steps:
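Seeding, 24 h rest, compound transfer from DMSO, 17beta-estradiol addition, 21.5 h incubation, CellTiter-Fluor (30 min, 37 C), then ONE-Glo (30 min, room temperature): this sequence was run on BG1-Luc-4E2 reporter cells.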

The target in assay [15] is Aromatase (Homo sapiens) (UniProt P11511). Kind of assay: qHTS assay to identify aromatase inhibitors (AID 743083). Also: series mostly up to about 70 µM; nearly all actives have a fitted effect of over 55% in size.
Chain of Aromatase (Homo sapiens) (P11511 whole entry, looked up): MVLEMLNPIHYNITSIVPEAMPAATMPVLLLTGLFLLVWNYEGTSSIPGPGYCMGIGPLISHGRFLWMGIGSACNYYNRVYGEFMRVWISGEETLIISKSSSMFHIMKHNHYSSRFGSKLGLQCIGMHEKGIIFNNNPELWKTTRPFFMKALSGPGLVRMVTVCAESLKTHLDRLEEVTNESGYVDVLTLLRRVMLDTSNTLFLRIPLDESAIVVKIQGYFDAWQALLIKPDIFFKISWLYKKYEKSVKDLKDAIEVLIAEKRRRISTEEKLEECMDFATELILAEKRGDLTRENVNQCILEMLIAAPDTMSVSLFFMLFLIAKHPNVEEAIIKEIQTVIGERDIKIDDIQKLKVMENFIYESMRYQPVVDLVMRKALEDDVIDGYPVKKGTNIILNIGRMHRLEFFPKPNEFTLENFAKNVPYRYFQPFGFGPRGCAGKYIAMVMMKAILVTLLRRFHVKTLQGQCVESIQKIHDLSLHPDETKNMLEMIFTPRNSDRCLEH
Assay [16] can be described thus: qHTS assay to identify aromatase inhibitors - cell viability counter screen (AID 743084).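 Also: cells stimulated with testosterone during compound exposure; nearly all actives have a fitted effect of over 55% in size.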
The target of assay [17] is Aryl hydrocarbon receptor (Homo sapiens) (UniProt P35869). Kind of assay: qHTS assay to identify small molecule that activate the aryl hydrocarbon receptor (AhR) signaling pathway (AID 743085). Also: nearly all actives have a fitted effect of over 15% in size. Also: potency is read from the fitted curve at half-maximal effect.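 As to activation: HG2L7.5c1 human HepG2 liver cells with stably integrated DRE-driven firefly reporter; series mostly up to about 70 µM.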 An outline of the steps:
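Luminescence read-out: ONE-Glo reagent, 30 min at room temperature, in HG2L7.5c1 HepG2 reporter cells treated 24 h at 37C. Viability was measured beforehand by CellTiter-Fluor fluorescence after 30 min at 37C.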

Assay [18] concerns the target Peroxisome proliferator-activated receptor gamma (Homo sapiens) (UniProt P37231). Kind of assay: qHTS assay to identify small molecule agonists of the peroxisome proliferator-activated receptor gamma (PPARg) signaling pathway (AID 743094; active = well fitted activation curve with a large enough effect in the signal ratio in the repeat runs, not every such curve was filed as active; the % refers to the signal ratio). An outline of the steps:
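HEK293H PPARg-bla cells, 5 h settle at 37C/5% CO2; compound (DMSO) 17 h, 37C; B/G FRET substrate 1 h RT; fluorescence intensity read-out. qHTS format.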

Assay [19] in a line: qHTS assay for small molecule agonists of the antioxidant response element (ARE) signaling pathway - cell viability counter screen (AID 743203; calls by dose curve; also: nearly all actives have a fitted effect of over 55% in size). An outline of the steps: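 Luminescence read-out (CellTiter-Glo, 30 min at room temperature) measured cell viability in the same wells as the ARE beta-lactamase reporter. HepG2 ARE-bla cells were treated with compounds for 16 hrs at 37C/5% CO2.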

Assay [20] deals with Peroxisome proliferator-activated receptor gamma (Homo sapiens) (UniProt P37231). Kind of assay: qHTS assay to identify small molecule antagonists of the peroxisome proliferator-activated receptor gamma (PPARg) signaling pathway (AID 743191; calls by dose curve; also: series mostly up to about 63 µM; nearly all actives have a fitted effect of over 30% in size). An outline of the steps:
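GeneBLAzer PPARg UAS-bla HEK293H cells carrying a UAS-driven beta-lactamase reporter were plated at 3000 cells/well, preincubated 5 h at 37C, then given compound for 17 h at 37C; LiveBLAzer B/G FRET substrate was read after 1 h at room temperature.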

Chain of Peroxisome proliferator-activated receptor gamma (Homo sapiens) (P37231 whole entry, looked up): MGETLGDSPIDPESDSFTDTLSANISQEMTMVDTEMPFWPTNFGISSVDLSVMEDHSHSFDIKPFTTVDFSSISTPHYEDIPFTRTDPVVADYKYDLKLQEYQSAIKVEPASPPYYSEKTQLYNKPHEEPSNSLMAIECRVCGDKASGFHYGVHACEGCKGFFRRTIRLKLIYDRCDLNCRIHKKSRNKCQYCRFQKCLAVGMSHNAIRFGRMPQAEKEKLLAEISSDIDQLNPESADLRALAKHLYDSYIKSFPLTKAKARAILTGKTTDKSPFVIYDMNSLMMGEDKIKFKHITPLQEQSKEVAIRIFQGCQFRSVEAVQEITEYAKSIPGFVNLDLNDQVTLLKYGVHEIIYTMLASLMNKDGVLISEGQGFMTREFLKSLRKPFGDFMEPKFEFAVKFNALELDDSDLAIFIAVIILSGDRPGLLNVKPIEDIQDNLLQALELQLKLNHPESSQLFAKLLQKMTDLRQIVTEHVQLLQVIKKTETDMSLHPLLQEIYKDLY
Chain of Aryl hydrocarbon receptor (Homo sapiens) (P35869 whole entry, looked up): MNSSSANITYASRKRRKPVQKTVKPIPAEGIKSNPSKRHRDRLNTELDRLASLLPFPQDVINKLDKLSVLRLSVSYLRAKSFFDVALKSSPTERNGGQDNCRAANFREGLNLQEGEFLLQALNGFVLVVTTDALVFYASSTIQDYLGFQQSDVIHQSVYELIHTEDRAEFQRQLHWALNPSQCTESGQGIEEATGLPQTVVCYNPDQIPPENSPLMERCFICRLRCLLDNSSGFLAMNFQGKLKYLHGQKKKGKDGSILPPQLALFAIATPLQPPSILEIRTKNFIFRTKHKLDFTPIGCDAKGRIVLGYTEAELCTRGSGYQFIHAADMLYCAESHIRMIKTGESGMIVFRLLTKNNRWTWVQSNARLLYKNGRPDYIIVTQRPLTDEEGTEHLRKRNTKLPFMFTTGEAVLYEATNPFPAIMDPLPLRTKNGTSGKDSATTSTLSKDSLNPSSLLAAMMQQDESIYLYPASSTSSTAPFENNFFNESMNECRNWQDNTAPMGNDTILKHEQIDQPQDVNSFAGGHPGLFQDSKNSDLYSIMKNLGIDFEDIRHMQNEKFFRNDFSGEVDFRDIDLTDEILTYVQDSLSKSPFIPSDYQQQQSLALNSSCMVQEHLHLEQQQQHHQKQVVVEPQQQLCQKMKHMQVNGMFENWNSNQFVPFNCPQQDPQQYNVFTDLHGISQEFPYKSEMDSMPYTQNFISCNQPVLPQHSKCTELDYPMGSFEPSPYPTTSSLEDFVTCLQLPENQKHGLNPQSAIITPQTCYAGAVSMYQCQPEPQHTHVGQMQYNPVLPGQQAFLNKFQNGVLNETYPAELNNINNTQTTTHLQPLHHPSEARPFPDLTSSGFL
Chain of Estrogen receptor (Homo sapiens) (P03372 whole entry, looked up): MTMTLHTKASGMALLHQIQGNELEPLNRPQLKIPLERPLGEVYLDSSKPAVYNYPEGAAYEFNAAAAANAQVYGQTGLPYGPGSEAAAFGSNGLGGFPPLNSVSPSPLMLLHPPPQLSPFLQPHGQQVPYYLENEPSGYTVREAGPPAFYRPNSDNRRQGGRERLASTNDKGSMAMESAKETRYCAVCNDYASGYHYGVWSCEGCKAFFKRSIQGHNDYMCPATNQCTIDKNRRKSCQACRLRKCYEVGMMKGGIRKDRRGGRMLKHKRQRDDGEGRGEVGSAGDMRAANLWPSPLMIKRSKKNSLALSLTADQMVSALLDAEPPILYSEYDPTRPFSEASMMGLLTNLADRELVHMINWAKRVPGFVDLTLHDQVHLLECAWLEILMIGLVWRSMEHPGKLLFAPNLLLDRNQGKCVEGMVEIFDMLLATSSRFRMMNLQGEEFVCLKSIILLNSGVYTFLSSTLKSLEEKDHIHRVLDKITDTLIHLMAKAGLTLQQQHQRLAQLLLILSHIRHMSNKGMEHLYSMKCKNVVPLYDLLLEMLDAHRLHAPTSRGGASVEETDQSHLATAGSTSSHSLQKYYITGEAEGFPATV

For `Cc1[nH]c(=O)c(C#N)cc1-c1ccc2nccn2c1`, the Potency result in assay [1], in assay [2], in [5], in assay [6] and in assay [8] was “inactive” throughout. For the same molecule, the outcome in assay [3], in [4], in assay [7], in [9] and in assay [10] was inactive.

For `c1ccc([C@H]2CN3CCSC3=N2)cc1`, the Potency entry in assay [2], in assay [5], in assay [15], in assay [16], in assay [17] and in assay [6] was “inactive” in each case. The Potency entry in assay [8] and in [19] was “inactive” each time. Besides, the outcome in assay [3], in [11], in [4], in [14], in assay [18] and in assay [7] was inactive. Further, the molecule was classed as inactive in [9] and in assay [10]. For the same molecule, the Potency in [12] is 0.0601 µM [fluorescent] (active); in assay [13], 11.9 µM (active).

For the molecule `O=C(O)c1ccccc1OP(=O)(O)O`, the Potency entry in assay [2], in assay [12], in assay [13], in assay [5], in [15] and in assay [16] was “inactive” throughout. The Potency result in assay [17], in [6], in assay [20] and in [8] was “inactive” in each case. The result in assay [3], in assay [11], in assay [4], in [14], in assay [18] and in [7] was inactive. For the same molecule, the outcome in assay [9] and in [10] was inactive.

Regarding `NS(=O)(=O)c1cc2c(cc1Cl)NC(C1CC3C=CC1C3)NS2(=O)=O` (configuration not stated), the Potency result in assay [2], in assay [12], in assay [13], in assay [5], in assay [15] and in [16] was “inactive” throughout. The Potency result in assay [17], in assay [6], in assay [8] and in assay [19] was “inactive” each time. The result in assay [3], in assay [11], in assay [4], in assay [14], in assay [18] and in assay [7] was inactive. Also, the call in [9] and in [10] was inactive.

Consider `CCCCCCOC(=O)CCCCC(=O)OCCCCCC`, for which the Potency entry in assay [2], in assay [12], in [13], in assay [5], in assay [15] and in [16] was “inactive” in each case. Besides, the Potency entry in assay [17], in [6] and in [20] was “inactive” throughout. For the same molecule, the result in [3], in assay [11], in [4], in assay [14], in [18] and in assay [7] was inactive. In addition, the molecule was classed as inactive in [9] and in assay [10].

With `CCCCOCCOCCOCc1cc2c(cc1CCC)OCO2`, the Potency result in [1], in assay [5], in [15], in assay [16], in assay [6] and in assay [8] was “inactive” each time. Further, the Potency result in assay [19] is “inactive”. The molecule was called inactive in assay [3], in assay [4], in assay [7], in assay [9] and in assay [10]. The Potency result in [17] is “inactive and 18 µM (active)”.

With `CO/N=C(/C(=O)N[C@@H]1C(=O)N2C(C(=O)OCOC(=O)C(C)(C)C)=C(C)CS[C@H]12)c1csc(N)n1`, the Potency result in assay [1], in assay [5], in assay [15], in [16], in [17] and in assay [6] was “inactive” each time. The Potency result in assay [8] and in assay [19] was “inactive” in each case. Also, the molecule was called inactive in assay [3], in assay [7], in assay [9] and in [10].

Turning to `COc1ccc(CCN(C)CCCC(C#N)(c2cc(OC)c(OC)c(OC)c2)C(C)C)cc1OC` (configuration not stated), the Potency in [1] is 29.8 µM (active). In addition, the result in [3], in [4], in [7], in [9] and in assay [10] was inactive. Moreover, the Potency entry in assay [15], in assay [17], in assay [6], in assay [8] and in [19] was “inactive” in each case.
